Among the test systems are HCT-15 colon; HT29 colon; SNB-75 CNS; SNB-19 CNS; U251 CNS; PC-3 prostate; SK-MEL-5 melanoma; UACC-62 melanoma; LOX IMVI melanoma; SK-MEL-28 melanoma.
Holding throughout (experiment): NCI-60 one-dose screen, 48 h (100 = growth as untreated, 0 = no growth, -100 = all killed)
Common to all, as to conditions: 10 µM unless noted

This passage reports growth results from PubChem BioAssay (NCI).

This is part of a sample that, as a whole, favours compounds with a hit. Of some 83,000 tested, about 20% had one in any assay.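 Step 1: grow cells in 96-well plates. Step 2: add test compound at a single concentration. Step 3: incubate 48 h. Step 4: record percent growth.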 Unmarked numbers belong to inactive results. Active and inactive are the calls of the source. How the source made its calls: active means growth percent below 10; inactive means the rest.

Take `O=C(NNc1nc2cc(F)cc(F)c2n2cccc12)c1ncccn1`: the growth with HCT-15 colon is 26.2%; with HT29 colon it was 25.4%; in the experiment on SNB-75 CNS it was -7.95% (active); in the experiment on SNB-19 CNS, 20%; in the experiment on U251 CNS, 14.4%; with PC-3 prostate it was 31.6%. In addition, the growth is -40.9% (active) in the experiment on SK-MEL-5 melanoma, 2.21% (active) in the experiment on UACC-62 melanoma, 5.13% (active) in the experiment with LOX IMVI melanoma and 22.8% with SK-MEL-28 melanoma.
For `CC1(COc2ccc3ncc(C#Cc4cncc(C(=O)Nc5cc(C(C)(C)C)on5)c4)n3n2)COC1`, the growth with HCT-15 colon was 26%; in the experiment on HT29 colon, 101%; with SNB-75 CNS it was 12.8%; in the experiment with SNB-19 CNS, 60.9%; in the experiment on U251 CNS it was 29%; with PC-3 prostate it was 43.4%. For the same compound, the growth with SK-MEL-5 melanoma was 7.95% (active); in the experiment on UACC-62 melanoma, 29.6%; with LOX IMVI melanoma it was 11%; in the experiment with SK-MEL-28 melanoma, 51.4%.
Consider `CC1(C)CC[C@]2(C(=O)N3CCCN(CC#N)CC3)CC[C@]3(C)C(=CC[C@@H]4[C@@]5(C)CC[C@H](O)C(C)(C)[C@@H]5CC[C@]43C)[C@H]2C1`, for which the growth with HCT-15 colon was 19.1%; with HT29 colon, 34.7%; in the experiment with SNB-75 CNS it was 90.5%; with SNB-19 CNS, 78.3%; in the experiment with U251 CNS, 56.1%; in the experiment with PC-3 prostate, 26.7%. The growth in the experiment on SK-MEL-5 melanoma was 32.2%; in the experiment with UACC-62 melanoma it was 54.6%; in the experiment on LOX IMVI melanoma, -83.7% (active); in the experiment on SK-MEL-28 melanoma it was 72%.
For the compound `COc1cc(/C=C/C(=O)c2ccc(NC(=O)CSc3nnc(-c4ccc5nc(-c6ccccc6)[nH]c5c4)o3)cc2)cc(OC)c1OC`, the growth was 87.6% with HCT-15 colon; 104% with HT29 colon; 81.1% in the experiment on SNB-75 CNS; 84.4% in the experiment with SNB-19 CNS; 80.6% in the experiment on U251 CNS; 99% with PC-3 prostate. In addition, the growth is 92.2% in the experiment on SK-MEL-5 melanoma, 83% with UACC-62 melanoma, 56% with LOX IMVI melanoma and 93.4% in the experiment with SK-MEL-28 melanoma.
With `C#C[C@]1(O)CC[C@H]2[C@@H]3CC=C4c5sc(Nc6cc(OC)ccc6OC)nc5CC[C@]4(C)[C@H]3CC[C@@]21C`, the growth in the experiment with HCT-15 colon was 10.3%; in the experiment with HT29 colon it was 21.1%; with SNB-75 CNS, 2.31% (active); in the experiment on SNB-19 CNS it was 38.3%; in the experiment on U251 CNS, 26.1%; in the experiment with PC-3 prostate it was 18.9%. The growth was 6.5% (active) in the experiment on SK-MEL-5 melanoma, -14% (active) in the experiment on UACC-62 melanoma, 5.19% (active) in the experiment with LOX IMVI melanoma and -46.6% (active) in the experiment with SK-MEL-28 melanoma.
In the case of `COc1cc2c3c(n(CCCNCC4CC4)c(=O)c2cc1OC)-c1cc2c(cc1C3=O)OCO2`, the growth in the experiment with HCT-15 colon was -72.2% (active); in the experiment on HT29 colon it was -70.6% (active); with SNB-75 CNS, 66.8%; in the experiment on SNB-19 CNS, 42.3%; in the experiment with U251 CNS it was -95.7% (active); with PC-3 prostate, 40%. Also, the growth was 53.2% in the experiment with SK-MEL-5 melanoma, 45.7% in the experiment on UACC-62 melanoma, -77.7% (active) in the experiment on LOX IMVI melanoma and 89.7% in the experiment on SK-MEL-28 melanoma.
As for `O=C(Nc1ccc(F)cc1)c1cc(-c2ccc(F)cc2F)ccc1O`, the growth is 11.4% in the experiment on HCT-15 colon; 101% with HT29 colon; 7.01% (active) with SNB-75 CNS; 8.06% (active) with SNB-19 CNS; 6.63% (active) in the experiment on U251 CNS; 5.81% (active) in the experiment on PC-3 prostate. Besides, the growth in the experiment with SK-MEL-5 melanoma was -63.9% (active); in the experiment with UACC-62 melanoma, 5.12% (active); in the experiment on LOX IMVI melanoma it was 4.96% (active); in the experiment on SK-MEL-28 melanoma, 21.9%.
For the compound `Cc1ccccc1/C=C/c1nn2c(-c3ccoc3C)nnc2s1`, the growth in the experiment on HCT-15 colon was 97.9%; in the experiment on HT29 colon, 97.7%; in the experiment on SNB-75 CNS, 111%; in the experiment on SNB-19 CNS it was 90.8%; in the experiment on U251 CNS, 97.6%; in the experiment with PC-3 prostate, 99.4%. Further, the growth with SK-MEL-5 melanoma is 98.4%; in the experiment on UACC-62 melanoma it was 88%; with LOX IMVI melanoma, 101%; in the experiment with SK-MEL-28 melanoma it was 94.9%.
Turning to `Cc1nn(-c2ccccc2)cc1/C=N/Nc1nc(Nc2ccccc2)nc(Nc2ccc(S(N)(=O)=O)cc2)n1`, the growth in the experiment on HCT-15 colon was 7.54% (active); in the experiment on HT29 colon it was 5.91% (active); with SNB-75 CNS it was 44.8%; in the experiment on SNB-19 CNS it was 7.01% (active); in the experiment on U251 CNS, -22.3% (active); with PC-3 prostate it was 1.45% (active). Besides, the growth was -44.3% (active) in the experiment on SK-MEL-5 melanoma, -27.8% (active) in the experiment with UACC-62 melanoma, -25.7% (active) in the experiment on LOX IMVI melanoma and -13.9% (active) with SK-MEL-28 melanoma.
For `O=S(=O)(Nc1ccc(-c2nc(-c3cccc(O)c3)c(-c3ccnc(Br)c3)[nH]2)cc1)c1ccccc1`, the growth in the experiment on HCT-15 colon was 13.3%; in the experiment with HT29 colon it was 31.8%; in the experiment with SNB-75 CNS it was 5.4% (active); in the experiment on SNB-19 CNS, 30.2%; in the experiment with U251 CNS, 30.3%; in the experiment on PC-3 prostate, 9.21% (active). The growth is -26.4% (active) in the experiment on SK-MEL-5 melanoma, 16.4% in the experiment with UACC-62 melanoma, -25% (active) in the experiment on LOX IMVI melanoma and 33.1% in the experiment with SK-MEL-28 melanoma.
Take `NS(=O)(=O)c1ccc(Nc2nc(N/N=C/c3ccc([N+](=O)[O-])cc3)nc(Nc3ccccc3)n2)cc1`: the growth is 86.5% in the experiment with HCT-15 colon; 24.6% in the experiment with HT29 colon; 45.4% in the experiment on SNB-75 CNS; 20.4% in the experiment with SNB-19 CNS; 18.2% with U251 CNS; 50.2% in the experiment on PC-3 prostate. The growth in the experiment with SK-MEL-5 melanoma is 32.3%; in the experiment on UACC-62 melanoma, 45.1%; in the experiment on LOX IMVI melanoma it was -20.6% (active); in the experiment with SK-MEL-28 melanoma it was 35.2%.
Take `c1cncc(-c2cn3nc(-c4c[nH]c5ccccc45)sc3n2)c1`: the growth in the experiment with HCT-15 colon is 27.7%; in the experiment on HT29 colon, 21.6%; in the experiment on SNB-75 CNS it was 51.8%; in the experiment with SNB-19 CNS, 61.1%; in the experiment with U251 CNS, 69.9%; in the experiment with PC-3 prostate it was 48.7%. Moreover, the growth was 23.4% in the experiment with SK-MEL-5 melanoma, 55.3% in the experiment with UACC-62 melanoma, 46.7% in the experiment on LOX IMVI melanoma and 55.5% with SK-MEL-28 melanoma.
